Experimental data reported in the supplement of paper PMC10849652.
The full data set covers some 7,900 targets. This sample favours those with a hit. About 0.6% of all pairs of compound and target were hits.

How the values were obtained:
Assay in all cases: log2 fold change, soluble protein after heating vs DMSO (PISA); higher = thermal stabilisation; K562 cells, 10 uM, 30 min; active = over 0.2 and 3.5 SD of the protein, either way, in both replicates (recomputed)
[1] = compound: COC1=CC=C(C=C1)CN2C=CC3=C2C=C(C=C3)C(=O)NO
How it was run: (§1)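 Soluble protein was defined as the supernatant after 21,000xg for 90 min. It came from K562 cells at 2×10^6 cells/mL given 10 μM compound for 30 min, heated in aliquots for 3 min across 48°C-58°C, pooled, and extracted in PBS with 0.5% NP-40 at 4°C, and was quantified by TMTpro 16plex LC-MS/MS with equalised channel sums. Thermal stability against control samples, from duplicates, is reported as log2 fold change.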

filanesib = compound: CON(C)C(=O)N1N=C(c2cc(F)ccc2F)S[C@@]1(CCCN)c1ccccc1 [filanesib]
How it was run: as §1

zotarolimus = compound: CO[C@H]1C[C@@H]2CC[C@@H](C)[C@@](O)(O2)C(=O)C(=O)N2CCCC[C@H]2C(=O)O[C@H]([C@H](C)C[C@@H]2CC[C@H](n3cnnn3)[C@H](OC)C2)CC(=O)[C@H](C)/C=C(\C)[C@@H](O)[C@@H](OC)C(=O)[C@H](C)C[C@H](C)/C=C/C=C/C=C/1C [zotarolimus]
How it was run: as §1

idasanutlin = compound: COc1cc(C(=O)O)ccc1NC(=O)[C@@H]1N[C@@H](CC(C)(C)C)[C@](C#N)(c2ccc(Cl)cc2F)[C@H]1c1cccc(Cl)c1F [idasanutlin]
How it was run: as §1

alisertib = compound: COc1cc(Nc2ncc3c(n2)-c2ccc(Cl)cc2C(c2c(F)cccc2OC)=NC3)ccc1C(=O)O [alisertib]
How it was run: as §1

[2] = compound: COc1cc2nc(-c3cc(F)ccc3O)nc(N[C@@H]3CNC[C@H]3C(C)(C)O)c2cc1OC
How it was run: as §1

gefitinib = compound: COc1cc2ncnc(Nc3ccc(F)c(Cl)c3)c2cc1OCCCN1CCOCC1 [gefitinib]
How it was run: as §1

[3] = compound: COc1cccc2cc(-c3nc([C@H]4CC[C@H](C(=O)O)CC4)n4ncnc(N)c34)[nH]c12
How it was run: as §1

lapatinib = compound: CS(=O)(=O)CCNCc1ccc(-c2ccc3ncnc(Nc4ccc(OCc5cccc(F)c5)c(Cl)c4)c3c2)o1 [lapatinib]
How it was run: as §1

pictilisib = compound: CS(=O)(=O)N1CCN(Cc2cc3nc(-c4cccc5[nH]ncc45)nc(N4CCOCC4)c3s2)CC1 [pictilisib]
How it was run: as §1

[4] = compound: CS(=O)(=O)c1ccc(-c2cnc(N)c(C(=O)Nc3ccccc3)n2)cc1
How it was run: as §1

crizotinib = compound: C[C@@H](Oc1cc(-c2cnn(C3CCNCC3)c2)cnc1N)c1c(Cl)ccc(F)c1Cl [crizotinib]
How it was run: as §1

[5] = compound: C[C@@H]1COCCN1C2=NC(=NC(=C2)C3(CC3)S(=O)(=O)C)C4=C5C=CNC5=CC=C4
How it was run: as §1

[6] = compound: C[C@H](C1=CC=C(C=C1)C(=O)NC2=C3C=CNC3=NC=C2)N
How it was run: as §1

duvelisib = compound: C[C@H](Nc1ncnc2nc[nH]c12)c1cc2cccc(Cl)c2c(=O)n1-c1ccccc1 [duvelisib]
How it was run: as §1

gandotinib = compound: Cc1cc(Nc2cc(CN3CCOCC3)c3nc(C)c(Cc4ccc(Cl)cc4F)n3n2)n[nH]1 [gandotinib]
How it was run: as §1

tozasertib = compound: Cc1cc(Nc2cc(N3CCN(C)CC3)nc(Sc3ccc(NC(=O)C4CC4)cc3)n2)n[nH]1 [tozasertib]
How it was run: as §1

[7] = compound: Cc1cc(SCc2sc(-c3ccc(C(F)(F)F)cc3)nc2C)ccc1OCC(=O)O
How it was run: as §1

doramapimod = compound: Cc1ccc(-n2nc(C(C)(C)C)cc2NC(=O)Nc2ccc(OCCN3CCOCC3)c3ccccc23)cc1 [doramapimod]
How it was run: as §1

ispinesib = compound: Cc1ccc(C(=O)N(CCCN)[C@@H](c2nc3cc(Cl)ccc3c(=O)n2Cc2ccccc2)C(C)C)cc1 [ispinesib]
How it was run: as §1

Measured: log2 fold change

FECH isoform 2 (UniProt P22830)
Sequence of UniProt P22830 (P22830 whole entry, looked up): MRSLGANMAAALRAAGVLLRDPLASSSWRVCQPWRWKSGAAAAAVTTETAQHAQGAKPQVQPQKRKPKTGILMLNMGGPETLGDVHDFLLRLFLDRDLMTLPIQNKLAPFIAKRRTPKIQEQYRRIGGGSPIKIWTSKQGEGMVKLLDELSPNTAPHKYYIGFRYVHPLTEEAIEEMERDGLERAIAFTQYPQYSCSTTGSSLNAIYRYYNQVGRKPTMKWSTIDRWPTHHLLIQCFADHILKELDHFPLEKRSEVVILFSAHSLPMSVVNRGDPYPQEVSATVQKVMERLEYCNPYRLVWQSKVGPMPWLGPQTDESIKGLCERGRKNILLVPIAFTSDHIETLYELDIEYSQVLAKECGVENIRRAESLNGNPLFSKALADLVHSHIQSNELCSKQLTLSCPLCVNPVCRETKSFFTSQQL
inactive: [1] 0.159 | filanesib -0.188 | zotarolimus 0.082 | idasanutlin -0.127 | alisertib -0.185 | [2] 0.363 | gefitinib 0.153 | [3] 0.062 | lapatinib 0.269 | pictilisib 0.396 | [4] 0.527 | crizotinib 0.021 | [5] 0.161 | [6] -0.12 | duvelisib 0.263 | gandotinib 0.178 | tozasertib 0.162 | [7] 0.029 | doramapimod 0.071 | ispinesib -0.37

GSTP1 (UniProt P09211)
Sequence of UniProt P09211 (P09211 whole entry, looked up): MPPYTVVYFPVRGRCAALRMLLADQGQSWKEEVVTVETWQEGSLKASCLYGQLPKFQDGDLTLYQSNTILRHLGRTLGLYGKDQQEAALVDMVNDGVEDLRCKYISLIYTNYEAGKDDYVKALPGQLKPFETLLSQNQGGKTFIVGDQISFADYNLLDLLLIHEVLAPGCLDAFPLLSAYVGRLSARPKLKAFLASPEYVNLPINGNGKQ
inactive: [1] -0.033 | filanesib -0.038 | zotarolimus 0.004 | idasanutlin -0.033 | alisertib -0.003 | [2] -0.003 | gefitinib 0.021 | [3] 0.069 | lapatinib -0.032 | pictilisib 0.035 | [4] 0.023 | crizotinib 0.038 | [5] 0.033 | [6] -0.067 | duvelisib 0.037 | gandotinib -0.005 | tozasertib -0.008 | [7] 0 | doramapimod -0.019 | ispinesib 0.058

GATD1 (UniProt Q8NB37)
inactive: [1] -0.104 | filanesib 0.022 | zotarolimus -0.004 | idasanutlin -0.038 | alisertib -0.001 | [2] 0.018 | gefitinib -0.014 | [3] 0.052 | lapatinib -0.064 | pictilisib 0.08 | [4] -0.026 | crizotinib 0.023 | [5] -0.256 | [6] 0.012 | duvelisib 0.124 | gandotinib 0.052 | tozasertib -0.075 | [7] 0.033 | doramapimod 0.163 | ispinesib -0.005

HBA1 (UniProt P69905)
Sequence of UniProt P69905 (P69905 whole entry, looked up): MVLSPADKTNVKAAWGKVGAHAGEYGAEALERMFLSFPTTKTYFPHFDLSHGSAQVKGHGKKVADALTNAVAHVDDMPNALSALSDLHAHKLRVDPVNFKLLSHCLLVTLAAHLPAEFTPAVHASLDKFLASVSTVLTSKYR
inactive: [1] -0.037 | filanesib 0.02 | zotarolimus 0.068 | idasanutlin -0.044 | alisertib -0.093 | [2] -0.154 | gefitinib 0.032 | [3] 0.079 | lapatinib 0.036 | pictilisib -0.088 | [4] 0.009 | crizotinib 0.097 | [5] 0.213 | [6] -0.058 | duvelisib 0.094 | gandotinib 0.025 | tozasertib 0.081 | [7] 0.004 | doramapimod 0 | ispinesib 0.24

GTF2A1 (UniProt P52655)
Sequence of UniProt P52655 (P52655 whole entry, looked up): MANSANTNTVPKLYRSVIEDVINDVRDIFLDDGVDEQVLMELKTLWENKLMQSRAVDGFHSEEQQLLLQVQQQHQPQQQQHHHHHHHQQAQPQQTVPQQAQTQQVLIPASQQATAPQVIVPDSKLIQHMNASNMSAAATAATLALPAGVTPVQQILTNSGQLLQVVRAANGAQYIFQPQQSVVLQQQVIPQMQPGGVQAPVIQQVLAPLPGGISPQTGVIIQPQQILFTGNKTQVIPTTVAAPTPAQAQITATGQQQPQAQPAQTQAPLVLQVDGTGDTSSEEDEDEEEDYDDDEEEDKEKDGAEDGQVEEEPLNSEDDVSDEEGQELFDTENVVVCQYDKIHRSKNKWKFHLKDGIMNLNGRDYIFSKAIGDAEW
inactive: [1] -0.102 | filanesib 0.031 | zotarolimus 0 | idasanutlin 0.012 | alisertib -0.126 | [2] -0.069 | gefitinib 0.111 | [3] 0.043 | lapatinib 0.006 | pictilisib 0.012 | [4] 0.061 | crizotinib 0.074 | [5] 0.061 | [6] -0.065 | duvelisib 0.082 | gandotinib 0.07 | tozasertib -0.027 | [7] -0.066 | doramapimod -0.107 | ispinesib 0.24

HIKESHI (UniProt Q53FT3)
inactive: [1] -0.051 | filanesib -0.063 | zotarolimus 0.026 | idasanutlin -0.05 | alisertib -0.076 | [2] 0.067 | gefitinib 0.011 | [3] 0.009 | lapatinib -0.021 | pictilisib -0.004 | [4] -0.007 | crizotinib 0.067 | [5] 0.182 | [6] -0.023 | duvelisib 0.101 | gandotinib -0.033 | tozasertib 0.023 | [7] -0.021 | doramapimod -0.013 | ispinesib 0.192

GSTM4 (UniProt Q03013)
Sequence of UniProt Q03013 (Q03013 whole entry, looked up): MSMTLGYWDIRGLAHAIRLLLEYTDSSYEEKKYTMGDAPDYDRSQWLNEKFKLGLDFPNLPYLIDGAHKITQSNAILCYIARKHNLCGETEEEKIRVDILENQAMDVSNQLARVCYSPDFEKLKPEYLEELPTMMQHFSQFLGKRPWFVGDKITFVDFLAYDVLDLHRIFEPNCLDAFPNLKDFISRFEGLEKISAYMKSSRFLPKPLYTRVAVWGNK
inactive: [1] 0.027 | filanesib 0.103 | zotarolimus 0.084 | idasanutlin 0.031 | alisertib 0.061 | [2] 0.084 | gefitinib -0.056 | [3] 0.068 | lapatinib 0.031 | pictilisib 0.022 | [4] -0.181 | crizotinib -0.006 | [5] 0.004 | [6] 0.054 | duvelisib 0.101 | gandotinib -0.028 | tozasertib -0.068 | [7] 0.035 | doramapimod -0.037 | ispinesib -0.012

HOMER1 (UniProt Q86YM7)
Sequence of UniProt Q86YM7 (Q86YM7 whole entry, looked up): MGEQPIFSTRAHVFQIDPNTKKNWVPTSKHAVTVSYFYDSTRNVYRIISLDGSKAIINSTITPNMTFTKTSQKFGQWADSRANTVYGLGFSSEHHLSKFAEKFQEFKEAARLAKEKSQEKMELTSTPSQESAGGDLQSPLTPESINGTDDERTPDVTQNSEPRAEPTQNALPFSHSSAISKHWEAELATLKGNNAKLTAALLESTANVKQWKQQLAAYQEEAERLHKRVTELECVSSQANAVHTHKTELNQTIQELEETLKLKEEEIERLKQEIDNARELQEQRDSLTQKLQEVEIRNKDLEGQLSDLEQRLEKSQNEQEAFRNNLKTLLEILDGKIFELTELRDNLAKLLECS
inactive: [1] 0.168 | filanesib 0.051 | zotarolimus 0.043 | idasanutlin 0.011 | alisertib -0.083 | [2] -0.023 | gefitinib 0.086 | [3] -0.042 | lapatinib 0.073 | pictilisib -0.001 | [4] -0.011 | crizotinib -0.015 | [5] 0.071 | [6] -0.014 | duvelisib 0.024 | gandotinib -0.068 | tozasertib 0.046 | [7] -0.002 | doramapimod 0.027 | ispinesib 0.083

GALNT2 (UniProt Q10471)
Sequence of UniProt Q10471 (Q10471 whole entry, looked up): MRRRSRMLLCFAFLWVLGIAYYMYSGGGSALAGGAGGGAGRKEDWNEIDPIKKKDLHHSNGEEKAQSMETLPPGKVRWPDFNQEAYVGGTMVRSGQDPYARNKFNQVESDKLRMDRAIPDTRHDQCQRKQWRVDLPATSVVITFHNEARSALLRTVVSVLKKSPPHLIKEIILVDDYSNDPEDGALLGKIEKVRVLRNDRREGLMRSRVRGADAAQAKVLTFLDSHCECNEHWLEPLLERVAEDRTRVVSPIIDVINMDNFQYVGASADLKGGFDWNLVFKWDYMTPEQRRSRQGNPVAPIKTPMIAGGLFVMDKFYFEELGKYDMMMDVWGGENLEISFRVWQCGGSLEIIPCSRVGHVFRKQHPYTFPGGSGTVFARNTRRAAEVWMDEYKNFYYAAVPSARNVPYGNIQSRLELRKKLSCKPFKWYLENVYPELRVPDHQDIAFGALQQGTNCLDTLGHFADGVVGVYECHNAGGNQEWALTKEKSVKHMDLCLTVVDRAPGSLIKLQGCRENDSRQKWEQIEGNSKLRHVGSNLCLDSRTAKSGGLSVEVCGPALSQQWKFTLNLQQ
inactive: [1] 0.018 | filanesib -0.025 | zotarolimus 0.043 | idasanutlin -0.065 | alisertib -0.03 | [2] -0.042 | gefitinib 0.059 | [3] -0.012 | lapatinib 0.036 | pictilisib -0.01 | [4] 0.056 | crizotinib -0.005 | [5] 0.093 | [6] -0.015 | duvelisib 0.05 | gandotinib -0.024 | tozasertib -0.065 | [7] 0.022 | doramapimod -0.001 | ispinesib 0.034

GALNT4 (UniProt Q8N4A0)
inactive: [1] -0.029 | filanesib 0.066 | zotarolimus -0.017 | idasanutlin -0.099 | alisertib -0.015 | [2] 0.011 | gefitinib 0.025 | [3] 0.025 | lapatinib -0.028 | pictilisib 0.172 | [4] 0.047 | crizotinib -0.068 | [5] 0.156 | [6] 0.017 | duvelisib 0.09 | gandotinib -0.153 | tozasertib -0.028 | [7] 0.036 | doramapimod 0.013 | ispinesib 0.04

HDGFL2 (UniProt Q7Z4V5)
inactive: [1] 0.032 | filanesib 0.056 | zotarolimus -0.025 | idasanutlin 0.012 | alisertib -0.051 | [2] -0.013 | gefitinib 0.025 | [3] 0.04 | lapatinib -0.019 | pictilisib -0.004 | [4] 0.086 | crizotinib -0.007 | [5] -0.052 | [6] -0.04 | duvelisib -0.047 | gandotinib 0.005 | tozasertib -0.004 | [7] -0.061 | doramapimod -0.045 | ispinesib 0.019

FANCI (UniProt Q9NVI1)
Sequence of UniProt Q9NVI1 (Q9NVI1 whole entry, looked up): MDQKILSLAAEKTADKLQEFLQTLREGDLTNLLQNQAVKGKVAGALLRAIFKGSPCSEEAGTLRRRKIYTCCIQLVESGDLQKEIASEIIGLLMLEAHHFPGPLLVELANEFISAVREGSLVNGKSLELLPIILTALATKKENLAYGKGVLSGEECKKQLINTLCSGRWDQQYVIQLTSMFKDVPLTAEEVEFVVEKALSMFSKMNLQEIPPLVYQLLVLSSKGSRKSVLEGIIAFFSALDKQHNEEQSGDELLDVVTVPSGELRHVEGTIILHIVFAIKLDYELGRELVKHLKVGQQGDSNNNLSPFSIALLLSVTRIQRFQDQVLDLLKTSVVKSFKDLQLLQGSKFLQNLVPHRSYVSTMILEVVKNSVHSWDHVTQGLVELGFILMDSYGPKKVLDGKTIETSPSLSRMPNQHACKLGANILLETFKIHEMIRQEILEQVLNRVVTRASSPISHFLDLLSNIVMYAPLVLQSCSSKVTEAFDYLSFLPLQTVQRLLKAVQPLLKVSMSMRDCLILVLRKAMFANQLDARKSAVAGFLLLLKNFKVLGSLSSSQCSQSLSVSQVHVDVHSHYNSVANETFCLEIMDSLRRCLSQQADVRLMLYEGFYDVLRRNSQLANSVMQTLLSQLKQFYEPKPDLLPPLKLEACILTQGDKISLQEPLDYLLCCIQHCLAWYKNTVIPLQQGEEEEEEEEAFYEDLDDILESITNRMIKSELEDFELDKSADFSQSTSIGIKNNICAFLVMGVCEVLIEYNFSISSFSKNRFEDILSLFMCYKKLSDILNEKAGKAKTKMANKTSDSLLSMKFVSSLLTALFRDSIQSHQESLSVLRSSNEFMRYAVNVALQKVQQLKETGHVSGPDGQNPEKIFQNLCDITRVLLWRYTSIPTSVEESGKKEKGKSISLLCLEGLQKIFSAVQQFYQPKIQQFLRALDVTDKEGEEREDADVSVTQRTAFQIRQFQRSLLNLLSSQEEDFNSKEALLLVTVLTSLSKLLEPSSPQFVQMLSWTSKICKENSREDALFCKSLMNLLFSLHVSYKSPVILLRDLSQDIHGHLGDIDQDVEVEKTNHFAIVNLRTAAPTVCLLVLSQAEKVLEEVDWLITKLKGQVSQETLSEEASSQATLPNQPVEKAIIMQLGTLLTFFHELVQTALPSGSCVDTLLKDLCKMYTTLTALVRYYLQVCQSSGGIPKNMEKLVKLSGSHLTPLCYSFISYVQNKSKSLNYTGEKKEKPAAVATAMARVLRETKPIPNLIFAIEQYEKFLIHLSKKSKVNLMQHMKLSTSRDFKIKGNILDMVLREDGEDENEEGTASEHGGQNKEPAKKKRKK
inactive: [1] 0.004 | filanesib -0.189 | zotarolimus -0.01 | idasanutlin -0.014 | alisertib -0.015 | [2] -0.113 | gefitinib -0.034 | [3] 0.033 | lapatinib 0.001 | pictilisib 0 | [4] -0.074 | crizotinib -0.138 | [5] 0.139 | [6] 0 | duvelisib 0.031 | gandotinib -0.14 | tozasertib 0.029 | [7] 0.038 | doramapimod -0.021 | ispinesib -0.071

HBQ1 (UniProt P09105)
Sequence of UniProt P09105 (P09105 whole entry, looked up): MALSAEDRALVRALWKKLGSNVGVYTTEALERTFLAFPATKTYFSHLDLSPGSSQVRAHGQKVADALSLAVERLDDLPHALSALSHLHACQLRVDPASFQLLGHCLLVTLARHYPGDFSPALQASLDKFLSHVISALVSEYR
inactive: [1] -0.034 | filanesib -0.027 | zotarolimus 0.051 | idasanutlin -0.023 | alisertib -0.115 | [2] -0.05 | gefitinib 0.033 | [3] 0.091 | lapatinib 0.001 | pictilisib -0.012 | [4] -0.017 | crizotinib 0.037 | [5] 0.065 | [6] -0.148 | duvelisib 0.129 | gandotinib -0.002 | tozasertib 0.015 | [7] -0.023 | doramapimod -0.003 | ispinesib 0.092

GCSH (UniProt P23434)
Sequence of UniProt P23434 (P23434 whole entry, looked up): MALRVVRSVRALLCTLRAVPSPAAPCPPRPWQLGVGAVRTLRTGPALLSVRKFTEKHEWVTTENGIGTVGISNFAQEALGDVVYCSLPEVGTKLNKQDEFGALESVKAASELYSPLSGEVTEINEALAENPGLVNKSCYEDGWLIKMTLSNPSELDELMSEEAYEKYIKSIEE
inactive: [1] -0.086 | filanesib -0.029 | zotarolimus 0.014 | idasanutlin -0.024 | alisertib 0.154 | [2] 0.03 | gefitinib 0.003 | [3] 0.001 | lapatinib -0.028 | pictilisib -0.078 | [4] -0.009 | crizotinib 0.073 | [5] 0.005 | [6] -0.022 | duvelisib -0.014 | gandotinib 0.043 | tozasertib 0.07 | [7] 0.026 | doramapimod 0.032 | ispinesib -0.057

FKBP7 (UniProt Q9Y680)
Sequence of UniProt Q9Y680 (Q9Y680 whole entry, looked up): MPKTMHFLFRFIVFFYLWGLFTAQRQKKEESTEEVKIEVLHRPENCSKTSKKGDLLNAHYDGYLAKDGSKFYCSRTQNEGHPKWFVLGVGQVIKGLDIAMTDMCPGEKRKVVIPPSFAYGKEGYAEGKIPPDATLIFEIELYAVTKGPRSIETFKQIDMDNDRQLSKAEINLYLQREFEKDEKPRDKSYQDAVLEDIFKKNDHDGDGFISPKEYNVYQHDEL
inactive: [1] -0.152 | filanesib -0.036 | zotarolimus -0.029 | idasanutlin 0.047 | alisertib -0.063 | [2] 0.047 | gefitinib 0.086 | [3] 0.003 | lapatinib -0.065 | pictilisib -0.007 | [4] 0.052 | crizotinib 0.094 | [5] 0.003 | [6] 0.114 | duvelisib -0.043 | gandotinib 0.114 | tozasertib -0.054 | [7] 0.005 | doramapimod -0.023 | ispinesib 0.044

HOOK3 (UniProt Q86VS8)
Sequence of UniProt Q86VS8 (Q86VS8 whole entry, looked up): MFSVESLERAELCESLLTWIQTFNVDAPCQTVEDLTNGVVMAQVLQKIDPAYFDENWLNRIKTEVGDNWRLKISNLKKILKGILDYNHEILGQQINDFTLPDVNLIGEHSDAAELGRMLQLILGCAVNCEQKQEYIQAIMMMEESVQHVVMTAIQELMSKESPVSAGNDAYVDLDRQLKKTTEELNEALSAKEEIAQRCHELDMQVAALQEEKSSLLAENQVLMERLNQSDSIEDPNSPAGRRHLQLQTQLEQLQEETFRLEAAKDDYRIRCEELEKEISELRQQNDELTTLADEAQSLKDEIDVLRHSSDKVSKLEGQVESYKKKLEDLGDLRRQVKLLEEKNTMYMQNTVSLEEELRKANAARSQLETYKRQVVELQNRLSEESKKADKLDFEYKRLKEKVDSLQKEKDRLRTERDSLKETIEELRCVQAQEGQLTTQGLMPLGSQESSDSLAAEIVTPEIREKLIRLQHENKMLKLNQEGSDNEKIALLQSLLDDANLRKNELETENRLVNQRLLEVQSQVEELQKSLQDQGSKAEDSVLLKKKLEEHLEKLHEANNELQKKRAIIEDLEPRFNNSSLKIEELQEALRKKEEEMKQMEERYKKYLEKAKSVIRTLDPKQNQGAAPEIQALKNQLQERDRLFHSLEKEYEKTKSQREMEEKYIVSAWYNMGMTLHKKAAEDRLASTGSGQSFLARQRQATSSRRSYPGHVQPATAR
inactive: [1] -0.074 | filanesib -0.108 | zotarolimus 0.001 | idasanutlin 0.036 | alisertib 0.07 | [2] 0.014 | gefitinib -0.006 | [3] 0.018 | lapatinib 0.032 | pictilisib -0.021 | [4] -0.042 | crizotinib -0.123 | [5] -0.05 | [6] 0.036 | duvelisib 0.05 | gandotinib -0.067 | tozasertib 0.037 | [7] 0.033 | doramapimod 0.019 | ispinesib -0.199
